Results filed as inconclusive are left out. A call without a number means that no potency is given here. Activity calls are given as the source filed them. Calls follow the shape of the dose curve; as a rule, active = well fitted inhibition curve with a large enough effect; inconclusive = small, poorly fitted or top-dose-only effect; inactive = no such curve, though single readings can be large or run the other way.

The results in this text go back to PubChem BioAssay AID1224858 (National Center for Advancing Translational Sciences (NCATS), 2016).

This assay is described as follows: Confirmation assay for measurement of the activity of small molecule inhibitors on Zika virus induced Caspase-3 activity in human astrocytes. The conditions noted are these: ZIKV-induced caspase-3/7 luminescence, 6 h; series mostly up to 46.1 µM. Summed up: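 Human astrocytes were pretreated 1 h with compound, then infected with ZIKV (2 FFU/cell) for 6 h at 37 C. Caspase-3/7 activity by Caspase-Glo luminescence; percent inhibition versus uninfected and infected wells.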
On to `NC(=O)c1cccc2[nH]c(-c3ccc([C@H]4CCCN4)cc3F)nc12`, for which the Potency is 13.8 µM (active).

`COc1ccnc2c1CCCCC2S(=O)c1nc2ccccc2[nH]1` (stereo unspecified): the Potency entry was “inactive”.

On to `COc1cc2nc(-c3ccc(N4CCN(C)CC4)cc3)nc(NCCN3CCOCC3)c2cc1OC`, for which the Potency entry is “inactive”.

`O[C@@H](COc1cccc2ncccc12)CN1CCN(C2c3ccccc3[C@@H]3[C@H](c4ccccc42)C3(F)F)CC1` (stereo partly specified): the Potency entry is “inactive”.

`CS(=O)(=O)c1ccc(-c2cn3ccccc3n2)cc1`: the Potency is 7.74 µM (active).

As for `O=C(O)c1cc([N+](=O)[O-])ccc1NCCCc1ccccc1`, the Potency was 8.69 µM (active).

In the case of `Cc1nc(N)sc1-c1ccnc(Nc2ccc(N3CCOCC3)cc2)n1`, the Potency entry was “inactive”.

As to `CCN1/C(=C/C=C/c2sc3ccccc3[n+]2CC)Sc2ccccc21`, the Potency result was “inactive”.

As for `CO[C@H]1C(=O)[C@]2(C)[C@@H](OC)C[C@H]3OC[C@@]3(OC(C)=O)[C@H]2[C@H](OC(=O)c2ccccc2)[C@]2(O)C[C@H](OC(=O)[C@H](O)[C@@H](NC(=O)OC(C)(C)C)c3ccccc3)C(C)=C1C2(C)C`, the Potency entry was “inactive”.

In the case of `O=C(Nc1cc2cc[nH]c2cn1)c1ccccc1`, the Potency was 4.35 µM (active).

`CCCCC1C(=O)N(c2ccccc2)N(c2ccc(O)cc2)C1=O` (stereo unspecified): the Potency entry was “inactive”.

`O=C1C(Cl)=C(NCCN2CCOCC2)C(=O)c2ncccc21`: the Potency was 6.15 µM (active).

In the case of `CC(C(=O)O)c1ccc(C(=O)c2ccccc2)s1` (stereo unspecified), the Potency was 6.15 µM (active).

Take `CN(C)c1ccc2cc(C(=O)N[C@@H](CCCN=C(N)CCl)C(=O)NCc3ccccc3)ccc2c1`: the Potency entry was “inactive”.

Turning to `CC(O)=C(C#N)C(=O)Nc1ccc(C(F)(F)F)cc1`, the Potency is 1.09 µM (active).

On to `CCCCCCCCCCCC(=O)[O][Sn]([CH2]CCC)([CH2]CCC)[O]C(=O)CCCCCCCCCCC`, for which the Potency result is “inactive”.
